Most compounds without a hit are left out; they make up all but 3.1% or so of the library.
Mac1 fbg enh – increases human CD11b/CD18 adhesion to fibrinogen; P05107+P11215; K562 CD11b/CD18 adhesion to fibrinogen, ATPlite luminescence; activation, % at 10 µM; actives 0.07% (n = 93,000); AID 1499;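 active = 10 µM primary screen giving 50% or more activity, confirmed by 40% or more on retest at that dose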
Mac1 fbg inh – CD11b/CD18-fibrinogen binding inhibition | AID 1497 | inhibition, % at 10 µM | actives 0.54% (n = 93,000) | P05107+P11215 | K562 CD11b/CD18 adhesion to fibrinogen, ATPlite luminescence; Mn2+ added to activate the integrin;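 active = primary inhibition of 50% or more at 10 µM, then 40% or more on retest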
ERb SRC1 inh – ER-beta (human) coactivator binding inhibition; inhibition, % at 25.6 µM; actives 1.3% (n = 86,000); Q92731; TR-FRET ER-beta LBD / SRC1-Cy5 peptide binding; receptor agonist-loaded with 1 µM estradiol; AID 633;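 active = compounds whose percent inhibition of the receptor-coactivator binding signal exceeds about 50% in the single-dose screen, limit read from the data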;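 note: 0% = receptor plus peptide wells without compound and 100% = peptide-only wells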
Target sequence (Q92731 whole entry, looked up, the tested form may be a part): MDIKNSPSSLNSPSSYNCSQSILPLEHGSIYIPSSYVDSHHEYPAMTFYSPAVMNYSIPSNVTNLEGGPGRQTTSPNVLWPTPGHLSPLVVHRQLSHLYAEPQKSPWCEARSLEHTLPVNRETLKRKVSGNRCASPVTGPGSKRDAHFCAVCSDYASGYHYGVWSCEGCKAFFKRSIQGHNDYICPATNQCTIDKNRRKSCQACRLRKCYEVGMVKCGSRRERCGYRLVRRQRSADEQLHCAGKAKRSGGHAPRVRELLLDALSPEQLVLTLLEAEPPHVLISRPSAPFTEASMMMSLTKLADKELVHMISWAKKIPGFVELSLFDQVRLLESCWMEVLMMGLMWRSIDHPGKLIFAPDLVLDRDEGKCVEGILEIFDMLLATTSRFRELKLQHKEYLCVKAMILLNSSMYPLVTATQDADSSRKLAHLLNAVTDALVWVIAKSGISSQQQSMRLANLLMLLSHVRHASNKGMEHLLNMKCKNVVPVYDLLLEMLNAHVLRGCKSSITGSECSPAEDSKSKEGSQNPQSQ
ERa coact pot – ER-alpha (human) coactivator binding potentiation; TR-FRET ERalpha-LBD/SRC-Cy5 coactivator binding, 2 h; 100 = basal binding, no effect; actives 1.3% (n = 86,000); P03372; coactivator binding (% of control), % at 25.6 µM; in the data active = activity above about 200%;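 note: binding measured in presence of low estradiol as agonist stimulus; 0% = peptide alone without receptor and 100% = receptor with peptide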
ERa SRC1 inh – ER-alpha (human) coactivator binding inhibition. actives 1.7% (n = 86,000). inhibition, % at 25.6 µM. TR-FRET ER-alpha LBD / SRC-1 peptide, estradiol-bound; in the data active = inhibition above about 50%;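 note: 0% = receptor plus peptide control and 100% = peptide only without receptor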
* marks the source's active call; other numbers are inactive results; x = not tested or not shown; ! = not active in a repeat; [ ] = dose if it differs, or a comment.

SMILES | Mac1 fbg enh | Mac1 fbg inh | ERb SRC1 inh | ERa coact pot | ERa SRC1 inh
Cc1ccc(S(=O)(=O)Nc2cc3c(C(=O)Nc4ccccc4)c(C)oc3c3ccccc23)cc1 | 5 | -10 | x | x | x
COc1ccc(N(CC(=O)NCc2ccco2)S(C)(=O)=O)cc1 | -1 | -7 | 99*[fluorescence artefact?] | 96 | -7
CCN1CCN(c2ccc(NC(=O)c3cccc4ncccc34)cc2)CC1 | 6 | -26 | 63*[fluorescence artefact?] | 25 | 50*[fluorescence artefact?]
COc1ccc(C)cc1NC(=O)C(Sc1nnc(-c2ccncc2)n1-c1ccc(Cl)cc1)c1ccccc1 (centres undefined) | 8 | 4 | x | x | x
CCn1c(SCc2cccc(C)c2)nnc1-c1ccc(C)cc1 | -1 | -3 | -18 | 139 | -8
O=C(CSc1nnc(Cn2nnc3ccccc32)o1)N(Cc1ccc(F)cc1)c1ccccc1 | -11 | 102* | -6 | 92 | 4
O=C(CSc1ncnc2c1oc1ccccc12)N1CCCc2ccccc21 | -7 | 94 | 39 | 202*[fluorescence artefact?] | 33
Cc1c(C(=O)N2CCN(Cc3ccccc3)CC2)sc2ncnc(N3CCOCC3)c12 | -4 | -24 | 1 | 114 | 6
COc1ccc(-c2nc(CSCC(=O)NCc3ccc4c(c3)OCO4)c(C)o2)cc1OC | -5 | 6 | x | x | x
Cc1ccccc1-c1nc(-c2ccc(NC(=O)c3ccc(Br)o3)cc2)no1 | x | x | 39 | 265* | 45
CCn1nnnc1SCC(=O)N1CCCc2ccccc21 | x | x | -13 | 106 | -5
Cc1cccc(C(=O)N2CCN(c3ccc(C(F)(F)F)cn3)CC2)c1C | -5 | 12 | 5 | 92 | 3
CCONC(=O)Nc1ccccc1 | 7 | -7 | x | x | x
O=C(Nc1ccc(-c2noc(-c3cccs3)n2)cc1)c1cccnc1 | x | x | 2 | 364* | -17
Cc1cc(C)c2c(n1)sc1c(N3CCN(CCO)CC3)ncnc12 | 11 | -27 | -21 | 107 | -27
Cn1nnnc1SCC(=O)N(C1CCCCC1)C1CCCCC1 | 1 | -10 | 51*[fluorescence artefact?] | 108 | -5
Cc1cccc(NC(=O)c2sc3nc(-c4ccc(F)cc4)cn3c2C)n1 | 0 | 19 | -15 | 839*[fluorescence artefact?] | -10
COc1ccc2[nH]c3c(c2c1)CCn1c-3nc2ccccc2c1=O | 3 | 4 | 40 | 35 | 80*
CCCc1cc2c(=O)c(-c3ccc4c(c3)OCCO4)coc2cc1OC(=O)c1ccco1 | x | x | 21 | 122 | 51*
c1coc(CNc2nc3nonc3nc2NCc2ccco2)c1 | -3 | 62* | 16 | 82 | 15
Cc1n[nH]c(C)c1CCc1nc2c3ccccc3nc(SCC(N)=O)n2n1 | -6 | 9 | -17 | 107 | -8
Nc1c(C(O)(C(F)(F)F)C(F)(F)F)ccc2ccccc12 | x | x | -1 | 286*[fluorescence artefact?] | -10
Cc1ccc2oc(=O)c3cnn(CC(=O)N4CCCc5ccccc54)c3c2c1 | -2 | 3 | -8 | 265*[fluorescence artefact?] | -8
COc1cccc(C(=O)N2CCN(C(=O)c3cccc(F)c3)CC2)c1 | x | x | -4 | 131 | -15
Cc1ccc(C)c(/C(O)=C2\C(=O)C(=O)N(CCCn3ccnc3)C2c2cccnc2)c1 (centres undefined) | x | x | -9 | 104 | -10
SMILES | Mac1 fbg enh | Mac1 fbg inh | ERb SRC1 inh | ERa coact pot | ERa SRC1 inh
Cc1cccc(-c2nc(CSCC(=O)N3CCN(Cc4ccc5c(c4)OCO5)CC3)c(C)o2)c1 | -5 | 81* | -8 | 129 | -1
Cc1ccc(OCc2ccc(C(=O)N3CCOCC3)cc2)cc1C | 4 | -3 | -12 | 59 | -25
COc1ccccc1CNC(=O)c1c(O)c2cc(OC)c(OC)cc2[nH]c1=O | 2 | -12 | 28 | 81 | 57*[fluorescence artefact?]
COc1ccc(CCNC(=O)CSc2ncnc3c2oc2ccccc23)cc1OC | -2 | -6 | 0 | 123 | -3
Cc1ccc(C)c(/C(O)=C2/C(=O)C(=O)N(CCN3CCOCC3)C2c2ccco2)c1 (centres undefined) | x | x | 51* | 81 | 46
Cc1csc(SCC(=O)N2CCN(S(=O)(=O)c3ccc(Cl)cc3)CC2)n1 | -4 | -2 | 2 | 91 | -1
C=CCOc1ccc(/C=N/N2C(=O)C(CC(=O)Nc3ccc(F)cc3F)SC2=NC)cc1 (centres undefined) | 4 | 30 | x | x | x

Screens (PubChem BioAssay)
